# Test results published in the supplement of paper PMC6555819.
# Test system: PPARg:RXRa 270nM:90nM, anti-RXR (NR concentration 270 nM, RXRa partner concentration 90 nM)
# Assay: PBM binding z-score (relative to random genomic background probes); higher = stronger binding; sequences stand for … in GC…GCGATTGACAGCGTAGAATGAAGG
# Method in brief: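 Each nuclear receptor dimer, without ligand, was incubated for 1 h on custom Agilent 4×180K protein-binding microarrays. Binding was detected with antibodies against each partner (one per run), and scanned fluorescence was regression-normalized. The binding z-scores are referenced to random human genomic background probes.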
row,Sequence,PBM binding z-score
1,TTACCAACGTGAAAGGTCGTTGATGCACGCCTTG,4.26
2,CCTACTGCGCCACGAAAGGTCATTGATTCAGTGA,3.21
3,TCATATAGGTAAACGTGAAAGTCGAACGATATGA,2.44
4,GGAACGAGGGCAAAGTTGATAGCATCTGTCGACG,7.24
5,CCTAGCAGGCCAATCTGGGTGACTCAAGGCTTGA,0.524
6,TCTGCTGGGTCAGTTGGTCAGCTAACGAGCTGCC,1.6
7,CCTACTAGGTCATGGTCAGCTAATCTACAGTATG,5.84
8,TCTGTTAGTTGAAGGGCAACCGACGAGTCCGTTT,1.91
9,TCGGCTAGGTCAACGATGGTCAGCTAATCTGCTA,2.37
10,AGAATGAGGTTAATAAGATCAGGGAATTGCGGTC,2.22
11,AGAACGAGGGCAATGAGTTGATAGTACGGGTGGC,0.768
12,AGTCAAAGTTCATCTAGGGAACGTAAGATATGCT,6.34
13,ATAACGAGGGCACGCTGAGTTGATAGCAGAGTAG,1.88
14,ATCTGTAGGTAACCAAGTTCAGTGAATGCCGAAC,0.922
15,AGAACGAGGGCACGCTGAGTTGAGAGCAGAGTAG,1.81
16,CTCGAAAGGTCGTGCTGAGGTGAGTATACCAAAC,3.85
17,CAAACTAGGTCCAGAGGTCAAAGTCCGCTTCCCG,6.22
18,CGTCCAAGGTCAAAGGTCAGTGACGAGATGACGG,9.11
19,GGAACGAGGGCAAAGTTGATAGAATCTGTCGACG,7.15
20,TCTTGTAGATCAATAGAGGATAAGAAAGTGCGCT,1.46

row,Sequence,PBM binding z-score
1,CGAACCAGGTCAAGGACAGTGAATCTCCGCACGC,4.26
2,CCGGCTAGGTCATGGTCAGCTAATCTACAGTATG,2.4
3,ATACCAAGGTGCTCGTGAGGTCGTTGATACTAAC,-0.218
4,CCAACTAGGTCAAGGACAGTGAATCTCCGCACGC,5.37
5,GTAACGAGGGCAAGTTGATAGCAGAGTTTGATGG,1.19
6,TCTGCTAGGTCAGTTGGACAGCTAACGAGCTGCC,1.36
7,AGTCAAAGCTCAGGACGAGGTAACGTAAAGCACG,-0.305
8,ACGTACGGGTCAACGAGGTTATAGCACGCGTATA,4.94
9,CCTTACGGGTCACTGACAGGTTAGAGCATTTGGA,4.64
10,CGAACTAGGTCATCCAGGACAGTCAATACATTGA,6.5
11,CAAACTAGGCCAAAGGTCAAAGTCGAGCCAACCA,10.6
12,CGTCCAAGGTCAATGTCAGTGAAAGAGACTCGAA,4.46
13,TCTATTACTTGAAGGGCAACCGACGAGTCCGTTT,2.11
14,TCTTGTAGATCAACAGGAGGTTAAGAACGATCGA,1.3
15,TCATATAGGTAAATGCTAGGTGAAAGTCCGATCT,2.44
16,TCTAGTTGGTCACGGAGGTCACACAAGACGGGTA,4.05
17,CGAACTAGGTCATCCAAGACAGTGAATACATTGA,6.67
18,TCTTATAGATCAACAGGAGGTTAAGAAAGATCGA,2.08
19,CGAACTAGGTCAGAACAGGAAAGTGAAGGATGAT,4.29
20,ATATGTAGGTTATCGCGTCATTCAGTTTGCGCAT,3.94
